Screens from PubChem.
Not all results are given here.
aSyn 5UTR act: Activators via SNCA 5'UTR binding, MLPCN; alpha-synuclein 5'UTR reporter, activators screen; 7.1% of 300,000 active; activity score, % (tested at 7.5 µM), hits read low; AID 1814, 2009; in the data active means activity score below about -60%
Hits are given with their value; 0 = inactive.

SMILES | aSyn 5UTR act
N#Cc1nc(-c2ccc(Cl)cc2)oc1NCc1ccco1 | -108
O=[N+]([O-])c1ccc(O)c2ncccc12 | 0
CCSc1nsc(NC(=O)Nc2ccc(F)cc2F)n1 | -138
CC1CCN(c2ncnc3c2cnn3-c2ccccc2)CC1 | -119
O=C(/C=C/c1ccc(-c2cccc([N+](=O)[O-])c2)o1)N1CCOCC1 | -110.1
O=C(/C=C/c1ccco1)Nc1nc(-c2ccc(F)c(F)c2)cs1 | -100
N/C(=N\OC(=O)Cc1ccccc1)c1ccccc1Cl | -143
NC(=S)Cc1nc(-c2ccc(Cl)cc2)cs1 | -104
Cc1ccc(N2C(=O)Nc3cc(Cl)c(Cl)cc3N2O)cc1Cl | -99.4
O=C(Nc1ccc(F)cc1F)N1CCCCCC1 | -86
Nc1nnn(CC(=O)N/N=C/C=C/c2ccccc2)n1 | -86.8
Cc1nc2cc(N3CCCCC3)c(NC(=O)c3ccncc3)cc2c(=O)n1Cc1ccc(Cl)cc1 | 0
C/C(=N/NC(=O)c1ccc2c(c1)OCO2)c1ccc(NC(=O)C(F)(F)F)cc1 | -127.2
O=C(Cn1c(=O)sc2ccccc21)NCc1ccccn1 | -68.3
Cc1csc(-c2coc3cc(O)cc(C)c3c2=O)n1 | -207
CCCCCCc1nnc(NC(=O)c2ccco2)s1 | -67
CCc1ccc(Nc2ncccc2C#N)cc1 | -68
O=C(Nc1ccccc1)Nc1ccc(F)cc1F | -115
Cc1ncoc1C(=O)Nc1ccc(Oc2ccccc2)cc1 | -104
Cc1nc(C(C)NC(=O)c2cc(COc3ccc(C)c(C)c3)on2)c(C)s1 (stereo not drawn) | -82
CC(C)c1ccc(/C=N/NC(=O)c2c(Cl)cnn2C)cc1 | -142
O=S(=O)(Cc1nc2ccccc2s1)c1ccccc1 | -69
Cc1ccccc1C(=O)/C(C#N)=N/Nc1c(C)n(C)n(-c2ccccc2)c1=O | 0
O=C1N/C(=N\N=C\c2cccnc2)SC1Cc1ccc(SC(F)F)cc1 (stereo not drawn) | 0
COc1cc(/C=N/NC(=O)Nc2cccc3nsnc23)cc(OC)c1OC | -89
SMILES | aSyn 5UTR act
O=C(Nc1ccc(N2CCOCC2)cc1)c1cnsn1 | 0
O=C(c1ccc(-n2cccn2)cc1)N1CCc2ccccc2C1 | -63
CC(=O)c1c(C)[nH]c(C(=O)Nc2nccs2)c1C | -135
CCOc1cccc(-c2nnc3n2N=C(c2cc(OC)ccc2OC)CS3)c1 | 0
Cc1ccc(C(=O)Nc2cccnc2)cc1Cl | -172
CC(=O)c1ccc(Oc2ncnc3sccc23)cc1 | -147.8
O=c1c2cc(-c3ccccc3)sc2ncn1/N=C/c1ccco1 | -140
CCCOc1ccc(/C=N/Nc2cccc([N+](=O)[O-])c2)c(O)c1 | -164
Cc1nc(/N=C(\N)NC(=O)c2ccccc2)nc2ccccc12 | -292
COC(=O)C(Cc1ccc(OC(=O)c2ccc(C)cc2)cc1)N1Cc2ccccc2C1=O (stereo not drawn) | -66.7
O=C(Cn1nnc2ccccc2c1=O)NC1CCCCC1 | -68
Fc1ccc(F)c(C2=NNC(=NCC3CCCO3)SC2)c1 (stereo not drawn) | -117.8
CCN(CC)c1ccc(/C=N/NC(=S)NCc2ccc(OC)cc2)cc1 | -76
CCn1c(C)nc2cc(C(=O)NNC(=S)Nc3ccccc3Cl)ccc21 | -110
C=CCc1c(C)nc(-c2ccccc2)nc1N/N=C(\C)c1ccc(N)cc1 | -69
CC1CN(C(=O)Nc2ccc3c(c2)OCO3)CC(C)O1 (stereo not drawn) | -151.5
C=CCNC(=O)c1c(Br)cnn1-c1ccc(C)cc1 | -87.8
O=C(NNC(=O)c1ccc(-c2ccccc2)cc1)c1ccccc1 | -64
COc1cccc(OC)c1-c1nn2c(-c3ccco3)nnc2s1 | -77.9
CCN1CCN(c2ccc(NC(=O)c3ccc(Br)o3)cc2)CC1 | -91
COc1ccccc1-c1nnc(NC(=O)C2=COCCO2)o1 | -74.6
Cc1c(/C(O)=C2\C(=O)C(=O)N(CCN(C)C)C2c2ccco2)cnn1-c1ccccc1 (stereo not drawn) | -78
O=C(Nc1ccc(CN2CCOCC2)cc1)c1cc2ccccc2o1 | -71
COc1cc(/C=C2\COC/C(=C\c3ccc(O)c(OC)c3)C2=O)ccc1O | 0
CCOC(=O)C1=C(N)n2c(s/c(=C\c3cccnc3)c2=O)=C(C(=O)OC)C1c1cccnc1 (stereo not drawn) | -66
SMILES | aSyn 5UTR act
Cc1ccc(-c2ccc3c(c2)S(=O)(=O)c2ccccc2C3=O)cc1 | -156.4
NC(=O)C1CCN(C(=S)c2ccc(-c3ccc(Br)cc3)o2)CC1 | -127
N#CC(C#N)=C(Nc1ccc(F)cc1)SCc1cccc(Br)c1 | 0
Cc1cc(C(=O)N/N=C/c2cccs2)n[nH]1 | -83
CCOc1ccc(N/C(C)=C/C(=O)c2ccc(C)o2)cc1 | -79
Cn1c(-c2ccc(Cl)nc2)nc2ccccc21 | -65
[O-]/[N+](=C\C=C\c1ccccc1)c1ccccc1 | -182
COc1cccc(Nc2ccc(C(=O)O)cc2N)c1 | -118
CSc1ccc(CNc2ccc(C)c(C)c2)cc1 | -139.1
Cn1c(NC(=O)/C=C\c2ccccc2)cc(=O)n(C)c1=O | -137
O=C(/C=C/c1cc(Br)ccc1F)Nc1cccnc1 | -118
